From PubChem BioAssay (EPA / NIEHS)
The source made the active and inactive calls. How the source made its calls: active means hit-call score of the fitted dose curve at least 0.9, where 1 is the maximum; inactive means score below 0.9.

read-out: Interleukin-1 alpha (IL1a), IL1A (gene 3552); experiment: BSK_LPS_IL1a: BioMAP Diversity Plus: LPS Assay for Interleukin-1 alpha (IL1a) Biomarker Activity (AID 2283080); conditions: primary human HUVEC with PBMC; actives raise or lower the signal
Protocol: BSK_LPS is a cell-based, multiplexed-readout assay that uses umbilical vein endothelium and peripheral blood mononuclear cells, a human vascular primary cell co-culture, with measurements taken at 24 hours after chemical dosing in a 96-well plate.BSK_LPS_IL1a is an assay component measured in the BSK_LPS assay. It measures IL-a antibody related to regulation of gene expression using ELISA technology.Data from the assay component BSK_LPS_IL1a was analyzed into 1 assay endpoint. This assay endpoint, BSK_LPS_IL1a, was analyzed with bidirectional fitting relative to DMSO as the negative control and baseline of activity. Using a type of binding reporter, gain or loss-of-signal activity can be used to understand changes in the signaling as they relate to the gene IL1A. Furthermore, this assay endpoint can be referred to as a primary readout, because this assay has produced multiple assay endpoints where this one serves a signaling function. To generalize the intended target to other relatable targets, this assay endpoint is annotated to the cytokine intended target family, where the subfamily is interleukins.
The levels of cell surface (or secreted, indicated by the prefix "s") biomarker endpoints were measured by ELISA. Overt cytotoxicity to cells in confluent adherent cultures (all systems other than the BT system) was assessed by measuring total protein levels using sulforhodamine B (SRB) staining in parallel cultures at the time of biomarker measurements, indicated as SRB endpoints. For proliferation assays for adherent cell types, individual cell types are cultured at sub-confluence and relative cell numbers quantified by SRB staining at time points optimized for each system (48 h: 3C and CASM3C systems; 72 h: BT and HDF3CGF systems; 96 h: SAg system). SRB was performed by staining cells with 0.1% SRB after fixation with 10% TCA and reading wells at 560 nm.Viability and proliferation of PBMC (T cells) was quantified by Alamar Blue reduction for the SAg and BT systems. For PBMC viability (referred to as PBMC Cytotoxicity within the assay endpoint names), cells were plated (75,000/well in a 96-well plate) and then chemical samples added for 1 h before addition of activators, SEB and TSST-1 (20 ng/mL final concentration each). Cells were incubated for 90 h. Then, Alamar Blue (20 uL/well) (Invitrogen, Cat DAL1100) was added for 6 h, and the plates were read with a fluorescence microplate reader at 546/580 nm (excitation/emission). For PBMC proliferation, cells were plated and activated as above but incubated for only 16 h prior to addition of Alamar Blue. Plates were read after 6 h.

Row | Structure (SMILES) | AC50 | outcome
1 | Cn1c(=O)cc(Oc2ccc(F)cc2F)c2cnc(NCC(C)(C)O)nc21 | 3.97 µM (active) | 
2 | Cc1ccc(S(=O)(=O)O)cc1C |  | inactive
3 | Cn1cnc([N+](=O)[O-])c1Sc1ncnc2nc[nH]c12 |  | inactive
4 | COc1cccc(-c2ccc(/C=C\CN3CCCCCC3)cc2Cl)c1 | 28.4 µM (active) | 
5 | O=C(O)c1cccc(N(Cc2cccnc2)c2ccc(OC(F)F)c(OC(F)F)c2)c1 | 20 µM (active) | 
6 | Cc1c(-c2cccnc2)c2ccccc2n1CCCCC(=O)O |  | inactive
7 | Fc1ccccc1[C@@H](F)COC1CCC(Nc2ncnc3[nH]ncc23)CC1 (stereo not given in full) |  | inactive
8 | CCCC(=O)OCC |  | inactive
9 | O=C1OC(=O)C2C3C=CC(C3)C12 (stereo not given) |  | inactive
10 | O=C(NS(=O)(=O)/C=C/c1ccccc1)c1ccc(F)cc1Cl |  | inactive
11 | CC(C)CCCCCCOC(=O)c1ccc(C(=O)OCCCCCCC(C)C)c(C(=O)OCCCCCCC(C)C)c1 |  | inactive
12 | C1N2CN3CN1CN(C2)C3 |  | inactive
13 | CCC(C)(C)C(=O)O[C@H]1C[C@@H](C)C=C2C=C[C@H](C)[C@H](CC[C@@H]3C[C@@H](O)CC(=O)O3)[C@H]21 | 1.28 µM (active) | 
14 | COc1ccc(/C=C/S(=O)(=O)NC(=O)c2ccc(C)cc2Cl)cc1 |  | inactive
15 | On1ccccc1=S | 19.8 µM (active) | 
16 | Clc1nc(Cl)c(Cl)c(Cl)c1Cl | 14.4 µM (active) | 
17 | O=C1CCCCCN1 |  | inactive
18 | Nc1nc2ncc(CNc3ccc(C(=O)N[C@@H](CCC(=O)O)C(=O)O)cc3)nc2c(=O)[nH]1 |  | inactive
19 | CC(C)(O)c1coc(S(=O)(=O)NC(=O)Nc2c3c(cc4c2CCC4)CCC3)c1 |  | inactive
20 | Oc1ccc2c(c1)-c1ccccc1C2 |  | inactive

Row | Structure (SMILES) | AC50 | outcome
21 | CCOCCO |  | inactive
22 | CN(C)c1ccc(N=NS(=O)(=O)O)cc1 |  | inactive
23 | CCCCC(CC)COC(=O)CCCCCCCCC(=O)OCC(CC)CCCC (stereo not given) |  | inactive
24 | CC(C)=CCCC(C)=CC=O |  | inactive
25 | CC[C@H]1CC[C@H](NCc2cc3c(cc2OC)[C@H]2C[C@H]2C(=O)N3C)[C@H](c2ccccc2)N1 |  | inactive
26 | NC(=O)NO |  | inactive
27 | COc1ccc(-n2nc(C(F)F)cc2-c2ccc(S(C)=O)cc2)cc1 (stereo not given) | 4.92 µM (active) | 
28 | Cc1[nH]cnc1C[C@H]1CCc2c(C)c3ccccc3n2C1=O |  | inactive
29 | CCn1nc(Cc2ccccc2)cc1C1CCN(C[C@H]2C[C@H](N(C)[C@@H](C(=O)O)C(C)C)C[C@@H]2c2cccc(F)c2)CC1 |  | inactive
30 | C=CC(=C)CCC=C(C)C |  | inactive
31 | CCOC(=O)COc1ccc2c(c1)CC(NCC(O)c1cccc(Cl)c1)CC2 (stereo not given) | 18.3 µM (active) | 
32 | O=C(O)c1cccc(Oc2ccccc2)c1 |  | inactive
33 | Cc1ccc(C)c(O)c1 |  | inactive
34 | C1=CCCC=CCCC=CCC1 |  | inactive
35 | CCCCCCCCCCCCCCCO | 31.9 µM (active) | 
36 | CC(=O)OCCC(C)C |  | inactive
37 | COC(=O)CC(=O)OC |  | inactive
38 | CC1(C)C(=O)N(Br)C(=O)N1Br |  | inactive
39 | CC1=CC(=O)CC(C)(C)C1 |  | inactive
40 | CCCCC(CC)COC(=O)c1ccc(C(=O)OCC(CC)CCCC)cc1 (stereo not given) |  | inactive
